# From PubChem BioAssay
# Many of the other results were omitted from the sample, so hits are more common in it than they were.
# CD40 NFkB inh: CD40 pathway inhibition in BL2 cells. BL2 NF-kB luciferase reporter, CD40L-induced, 4 h. inhibition, % at 10 µM. 83,000 compounds, 0.94% hits. AID 1053188;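 active = mean inhibition of at least 50% with a set share of replicates also reaching that level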;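 also: 0% = neutral control wells and 100% = IKK inhibitor VII at 50 µM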
# * hit, by the source's call; [ ] = dose if it differs, or a comment.
SMILES,CD40 NFkB inh
Cc1cc(C(=O)COC(=O)c2n[nH]c(=O)c3ccccc23)c(C)n1C(C)C,-36
O=C1C=CC(=O)N1Cc1cccnc1,7
O=C(NC1CCC1)[C@@H]1[C@@H](CO)[C@@H]2Cn3c(cccc3=O)[C@H]1N2Cc1cc(F)ccc1F,3[25 µM]
Cc1ccc2nc(C(F)(F)F)c(C#N)c(N)c2c1,108*
CC(C)NC(=O)N(C)C[C@@H]1Oc2ccccc2C(=O)N(C)C[C@@H]1C,-4
CN1C(=O)c2cc(NC(=O)C3CCOCC3)ccc2OC[C@@H]2O[C@H](CC(=O)NCC3CC3)CC[C@@H]21,3
CCC(=O)N1[C@H](CO)[C@H]2c3ccccc3N(C(=O)c3cnccn3)C[C@H]21,6[25 µM]
Cn1cnc([N+](=O)[O-])c1Oc1ccccc1,12
Cc1ccc(Nc2ncccc2C(=O)O)cc1C,-63
N#C[C@H]1[C@H](c2ccc(C#Cc3ccccc3F)cc2)[C@@H](CO)N1C(=O)C1CCCCC1,62*
CC12C(=O)OC(=O)C1(C)C1CCC2O1 (centres undefined),74*[25 µM]
Cc1ccc(S(=O)(=O)Nc2ccc3c(c2)CC(=O)N([C@@H](C)CO)C[C@H](C)[C@H](CN(C)S(=O)(=O)c2ccccc2)O3)cc1,-4[25 µM]
Cc1cccc(-c2ccc(C3[C@@H]4CN(C(=O)Nc5ccccc5)C[C@H]3N4)cc2)c1 (some centres undefined),0
O=C(Nc1cc(F)ccc1F)N[C@@H]1CC[C@H](CCn2cc(C3CCCC3)nn2)O[C@H]1CO,2
O=C(NCCS(=O)(=O)NCCc1ccccc1)c1ccccc1,-4
COCCCNc1ccn2nc(-c3ccccc3)cc2n1,60*
CC(C)NC(=O)N1[C@@H]2CN(CC(F)(F)F)C[C@H]1C2c1ccc(Br)cc1 (some centres undefined),8
N#C[C@H]1[C@@H](c2ccc(C#Cc3ccccc3F)cc2)[C@@H](CO)N1C(=O)C1CCCC1,15
O=S(=O)(c1ccccc1F)N1CC[C@H]2[C@H](CO)Nc3ccc(-c4ccccc4)cc3[C@H]21,0
N#C[C@@H]1[C@H](c2ccccc2-c2ccccc2F)[C@@H](CO)N1C(=O)C1CCC1,-1[25 µM]
COc1cccc(C=NNC(=O)c2ccncc2)c1O,-38
COc1ccccc1NC(=O)N(C)C[C@@H]1OCc2ccccc2-c2c(n(C)c3ccccc23)C(=O)N([C@@H](C)CO)C[C@@H]1C,-3
C[C@H](CO)N1C[C@H](C)[C@H](CN(C)C(=O)Cc2ccccc2)Oc2ncc(C3=CCCCC3)cc2C1=O,-2[25 µM]
CNC[C@@H]1Oc2c(N)cccc2C(=O)N(C)C[C@@H]1C,0
CN(C)c1ccc(NC(=O)c2cnsn2)cc1,65*
SMILES,CD40 NFkB inh
C[C@@H]1CCCCO[C@@H](CN(C)C(=O)C2CCCCC2)[C@@H](C)CN([C@H](C)CO)C(=O)c2cc(NS(=O)(=O)c3ccccc3)ccc2O1,67*[25 µM]
N#C[C@H]1[C@H](c2ccc(C#Cc3cccc(F)c3)cc2)[C@@H](CO)N1C(=O)C1CC1,37
O=C(Nc1ccc(S(=O)(=O)N2CCCC2)cc1)c1ccc(OCC2CCCO2)cc1 (centres undefined),24
CN1C(=O)CSc2ccc(NC(=O)N3CCc4ccccc43)cc21,-118
O=C1NC2c3c(I)sc(I)c3C(=O)C2O1 (centres undefined),101*
N#C[C@@H]1[C@@H](c2ccc(C#Cc3ccc(F)cc3)cc2)[C@H](CO)N1C(=O)C1CCC1,1[25 µM]
COc1cc(C(=O)NNC(=O)/C=C/c2ccccc2)cc(OC)c1OC,-9
C[C@H](CO)N1C[C@H](C)[C@H](CN(C)C(=O)c2ccc(F)cc2)OCc2ccccc2-c2c(n(C)c3ccccc23)C1=O,11
N#Cc1ccc(-c2ccc3c(c2)[C@H]2[C@H](CCN2C(=O)C2CCC2)[C@H](CO)N3)cc1,-9
Cc1cc(C(=O)COC(=O)c2ccc(Br)o2)c(C)n1C,-7
O=C(OCC(=O)N1CCN(c2ccccc2)CC1)c1cccs1,-44
